Bioassay records (PubChem)
Hits are enriched below; roughly 4.1% of the tested compounds scored in any of these assays.
tim23-1 inh: tim23-1 yeast growth inhibition; S. cerevisiae tim23-1 growth, BacTiter-Glo luminescence, 24 h; inhibition, % at 20 µM; 1.3% of 330,000 active;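 active = growth inhibition of the mutant yeast at or above 50%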;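 also: temperature-sensitive mutant grown at 25 °C; plate controls were DMSO-treated mutant yeast for no effect and medium wells lacking yeast for full effect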
NALP1 yeast inh: blocks the NALP1 inflammasome reconstituted in yeast. inhibition, % at 10 µM. 0.61% of 280,000 active. AID 2071. S. cerevisiae NALP1/ASC/caspase-1 growth, X-gal OD620, 72 h; in the data active = inhibition mostly above about 24%, no sharp cut-off; inactive = mostly below about 32%
tim10-1 inh: tim10-1 yeast growth inhibition; S. cerevisiae tim10-1 ts strain growth, BacTiter-Glo, 24 h; inhibition, % at 20 µM; 2.2% of 330,000 active;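 active = inhibition of at least 40%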;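 also: mutant grown at 25 °C; 0% = DMSO wells with yeast and 100% = wells holding no yeast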
NALP3 yeast inh: inhibitors of NALP3 inflammasome in yeast; Yeast reconstituted NLRP3/ASC/caspase-1, beta-gal luminescence, 24 h; inhibition, % at 10 µM; 0.39% of 330,000 active; AID 2825;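 active = inhibition of 50% or more; inactive = inhibition below 50%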;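 also: plate controls were induced DMSO wells for no effect and uninduced yeast grown without galactose for full effect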
TIM10 inh: growth inhibitors of TIM10 yeast strain. S. cerevisiae TIM10 strain growth, BacTiter-Glo luminescence, 24 h. inhibition, % at 10 µM. 1.4% of 330,000 active. AID 463195;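 active = inhibition of 40% or more at the single tested concentration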;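 also: wild-type TIM10 isogenic control strain grown at permissive 25 °C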
tim10-1 confirm: tim10-1 yeast growth inhibition, confirmed; shares compounds with tim10-1 inh; S. cerevisiae tim10-1 ts strain growth, BacTiter-Glo, 24 h; inhibition, % at 20 µM; 56% of 7,400 active; AID 463213;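 active = inhibition of yeast growth at or above a set limit in either of two repeat tests at 20 µM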;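 also: tim10-1 mutant grown at permissive 25 °C to find synthetic lethal compounds; 0% = DMSO yeast wells and 100% = medium wells without yeast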
TIM10 conf: TIM10 yeast growth inhibition, confirmed. shares compounds with TIM10 inh. 63% of 4,600 active. inhibition, % at 10 µM. S. cerevisiae tim10 strain growth, BacTiter-Glo luminescence, 24 h;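 active = inhibition of yeast growth at or above a set limit in either of two replicates at 10 µM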;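 also: this counterscreen used the strain with wild-type TIM10; 0% = yeast with DMSO and 100% = medium wells lacking yeast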
tim23-1 conf: tim23-1 yeast growth inhibition, confirmed; shares compounds with tim23-1 inh; S. cerevisiae tim23-1 growth, BacTiter-Glo luminescence, 24 h; inhibition, % at 20 µM; 83% of 4,400 active;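 active = inhibition above about 39% in either of two replicate wells at 20 µM, limit read from the data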;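 also: temperature-sensitive tim23-1 mutant grown at 25 °C; 0% = DMSO wells with yeast and 100% = medium wells without yeast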
* hit, by the source's call.

How did COc1ccc(NC(=O)Cn2nc(C(F)(F)F)c3c2CCCC3)c(OC)c1 do in these assays?
tim23-1 inh: 7.8; NALP1 yeast inh: 15.6; tim10-1 inh: 11.2; NALP3 yeast inh: 15.2; TIM10 inh: 10.7

How did Cc1cc2ncn(C(=O)c3c(-c4c(Cl)cccc4Cl)noc3C)c2cc1C do in these assays?
tim23-1 inh: 5.7; NALP1 yeast inh: -14.8; tim10-1 inh: 10.8; NALP3 yeast inh: 16.1; TIM10 inh: 4.5

What do the screens show for `O=S(=O)(c1ccccc1)c1ccc(NCc2ccco2)cc1`?
tim23-1 inh: 45.6; NALP1 yeast inh: -5.4; tim10-1 inh: 43.1*; NALP3 yeast inh: -26.6; TIM10 inh: 42.2*; tim10-1 confirm: 38.4*; TIM10 conf: 39.1*

How did O=c1[nH]c(C2CCCN(S(=O)(=O)c3ccc(F)cc3)C2)nc2c1nnn2Cc1ccc(F)cc1 (stereo unspecified) do in these assays?
tim23-1 inh: -13.6; NALP1 yeast inh: 3.5; tim10-1 inh: -13.3; NALP3 yeast inh: 4.4; TIM10 inh: -24.6

What do the screens show for `O=C(O)c1ccc(/C=N/NC(=O)c2cc(-c3ccc4c5c(cccc35)CC4)n[nH]2)cc1`?
tim23-1 inh: 9.2; NALP1 yeast inh: 14.6; tim10-1 inh: 8.5; NALP3 yeast inh: 12.9; TIM10 inh: 20.9

How did O=S(=O)(Nc1nc2ccccc2nc1NCc1ccco1)c1ccccc1 do in these assays?
tim23-1 inh: 29.9; NALP1 yeast inh: 12.3; tim10-1 inh: 12.3; NALP3 yeast inh: 8.5; TIM10 inh: 22.0

What do the screens show for `O=C(OCc1nc2ccccc2[nH]1)C12CC3CC(CC(C3)C1)C2`?
tim23-1 inh: 58.1*; NALP1 yeast inh: -0.8; tim10-1 inh: 57.8*; NALP3 yeast inh: 3.5; TIM10 inh: 40.0; tim10-1 confirm: 50.6*; TIM10 conf: 23.6; tim23-1 conf: 43.4*

How did Cc1ccc(-n2cnc3scc(-c4cccs4)c3c2=O)cc1 do in these assays?
tim23-1 inh: 50.1*; NALP1 yeast inh: 36.1; tim10-1 inh: 41.5*; NALP3 yeast inh: 15.3; TIM10 inh: 30.9; tim10-1 confirm: 45.5*; tim23-1 conf: 57.5*

How did CCN1C(=O)/C(=C2\SC(N3CCOCC3)=NC2=O)c2ccccc21 do in these assays?
tim23-1 inh: -13.0; NALP1 yeast inh: -3.3; tim10-1 inh: 9.5; NALP3 yeast inh: 2.7; TIM10 inh: -8.1

How did O=[N+]([O-])c1ccc2[nH]c3c(c2c1)CCCC3 do in these assays?
tim23-1 inh: 66.3*; NALP1 yeast inh: 24.4; tim10-1 inh: 64.8*; NALP3 yeast inh: 15.1; TIM10 inh: 39.9; tim10-1 confirm: 57.0*; tim23-1 conf: 66.5*

Results for COc1cc(/C=C/C(=O)c2ccc(Cl)s2)cc(OC)c1O ?
tim23-1 inh: 67.4*; NALP1 yeast inh: 57.0; tim10-1 inh: 61.6*; NALP3 yeast inh: -1.6; TIM10 inh: 42.8*; tim10-1 confirm: 59.0*; TIM10 conf: 44.5*; tim23-1 conf: 52.9*

Results for COc1ccc(Cl)cc1S(=O)(=O)N1CCN=C1C ?
tim23-1 inh: -13.6; NALP1 yeast inh: 24.0; tim10-1 inh: -13.9; NALP3 yeast inh: 2.2; TIM10 inh: -9.6

Results for Cc1cccc(/C(N)=N/OC(=O)c2ccoc2C)c1 ?
tim23-1 inh: 67.3*; NALP1 yeast inh: 32.2; tim10-1 inh: 44.0*; NALP3 yeast inh: 12.0; TIM10 inh: 55.4*; tim10-1 confirm: 55.0*; TIM10 conf: 39.2*; tim23-1 conf: 49.9*

Results for CSc1ccc(S(=O)(=O)N2CCC(C(=O)NCCN3CCOCC3)CC2)cc1 ?
tim23-1 inh: 10.7; NALP1 yeast inh: 5.1; tim10-1 inh: 10.2; NALP3 yeast inh: 11.5; TIM10 inh: -9.3

Results for COc1ccc(C(=O)NNC(=O)Cc2nc3nc(C)cc(C)n3n2)cc1 ?
tim23-1 inh: -6.9; NALP1 yeast inh: -1.7; tim10-1 inh: -13.2; NALP3 yeast inh: 6.4; TIM10 inh: 0.8

What do the screens show for `COc1ccc(-c2oc3ccc(-c4ccc5c(c4)OCO5)cc3c2-c2ccc(OC)nc2)cc1`?
tim23-1 inh: 1.7; tim10-1 inh: 1.0; NALP3 yeast inh: 13.3; TIM10 inh: 8.7

Results for Cc1cc(NC(=O)OC2CCCCC2)ccc1[N+](=O)[O-] ?
tim23-1 inh: 53.2*; NALP1 yeast inh: -3.5; tim10-1 inh: 48.7*; NALP3 yeast inh: 27.6; TIM10 inh: 33.6; tim10-1 confirm: 24.9; tim23-1 conf: 55.2*

What do the screens show for `COc1ccc(NC(=O)[C@H](C)NC(=O)[C@@H]2Cc3ccccc3CN2C(=O)OC(C)(C)C)cc1`?
tim23-1 inh: 22.5; NALP1 yeast inh: 10.4; tim10-1 inh: 21.1; NALP3 yeast inh: 8.7; TIM10 inh: 17.0

What do the screens show for `Cc1cc(C)cc(NC(=S)NC(=O)Cc2ccccc2)c1`?
tim23-1 inh: 46.6; tim10-1 inh: 44.2*; NALP3 yeast inh: 23.0; TIM10 inh: 40.3*; tim10-1 confirm: 30.2*; TIM10 conf: 40.5*

What do the screens show for `CC(C)NC(=O)/C(C#N)=C/c1cccc(NC(=O)c2ccccc2Cl)c1`?
tim23-1 inh: 78.4*; NALP1 yeast inh: 49.9; tim10-1 inh: 70.4*; NALP3 yeast inh: 20.8; TIM10 inh: 62.8*; tim10-1 confirm: 66.8*; TIM10 conf: 0.9; tim23-1 conf: 67.0*

Results for COc1cc(/C=N/NC(=O)c2csc3c2CCCC3)cc(OC)c1O ?
tim23-1 inh: 16.6; NALP1 yeast inh: 0.4; tim10-1 inh: 10.7; NALP3 yeast inh: -9.0; TIM10 inh: 4.2

What do the screens show for `Cn1c(=O)n(C)c2cc(S(=O)(=O)N3CCN(c4ccccc4)CC3)ccc21`?
tim23-1 inh: 6.0; NALP1 yeast inh: -6.7; tim10-1 inh: 10.1; NALP3 yeast inh: -3.5; TIM10 inh: -4.7

Results for COc1ccc(/C=N/NC(=O)c2cc3cc(OC)c(OC)cc3[nH]2)cc1 ?
tim23-1 inh: 21.6; NALP1 yeast inh: 10.7; tim10-1 inh: 13.8; NALP3 yeast inh: 4.0; TIM10 inh: 2.4

Results for O=C(Nc1nc2ccc(Br)cc2s1)c1ccco1 ?
tim23-1 inh: 33.1; NALP1 yeast inh: 17.6; tim10-1 inh: 24.9; NALP3 yeast inh: 25.9; TIM10 inh: 12.7

How did O=C(N/N=C/c1coc2ccc(Cl)cc2c1=O)c1ccc(O)cc1 do in these assays?
tim23-1 inh: 84.3*; NALP1 yeast inh: -4.0; tim10-1 inh: 49.5*; NALP3 yeast inh: 2.5; TIM10 inh: 31.0; tim10-1 confirm: -1.0; tim23-1 conf: 48.8*

How did Cc1ccc(-c2nnc(N3CCN(C(=O)c4ccco4)CC3)c3ccccc23)cc1 do in these assays?
tim23-1 inh: 70.5*; NALP1 yeast inh: -4.2; tim10-1 inh: 61.1*; NALP3 yeast inh: 25.5; TIM10 inh: 53.1*; tim10-1 confirm: 50.2*; TIM10 conf: -12.4; tim23-1 conf: 62.8*
